# Columns and labels:
# Experiment in all cases: PBM binding z-score (relative to random genomic background probes); higher = stronger binding; sequences stand for … in GC…GCGATTGACAGCGTAGAATGAAGG
# [1] = tested on: FXR:RXRa (NR concentration 270 nM, RXRa partner concentration 90 nM)
# Method in brief: (§1)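 Binding z-scores were set against random background probes. The data came from custom Agilent 4×180K protein-binding microarrays carrying double-stranded probes with 34-nt variable regions, incubated 1 h with ligand-free nuclear receptor dimers. Partner-specific antibodies detected binding, and scanned fluorescence was regression-normalized.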
# [2] = tested on: LXRa:RXRa (NR concentration 270 nM, RXRa partner concentration 90 nM)
# Method in brief: as §1
# [3] = tested on: LXRa homodimer (NR concentration 270 nM)
# Method in brief: as §1
# [4] = tested on: LXRb:RXRa (NR concentration 270 nM, RXRa partner concentration 90 nM)
# Method in brief: as §1
# [5] = tested on: LXRb homodimer (NR concentration 270 nM)
# Method in brief: as §1
# [6] = tested on: PPARa:RXRa (NR concentration 270 nM, RXRa partner concentration 90 nM)
# Method in brief: as §1
# [7] = tested on: PPARg:RXRa (NR concentration 180 nM, RXRa partner concentration 90 nM)
# Method in brief: as §1
# [8] = tested on: PPARg:RXRa 270nM:90nM, anti-RXR (NR concentration 270 nM, RXRa partner concentration 90 nM)
# Method in brief: as §1
# [9] = tested on: PPARg:RXRa 30nM:10nM, anti-RXR (NR concentration 30 nM, RXRa partner concentration 10 nM)
# Method in brief: as §1
# [10] = tested on: PPARg:RXRa 90nM:30nM, anti-RXR (NR concentration 90 nM, RXRa partner concentration 30 nM)
# Method in brief: as §1
# [11] = tested on: PPARg:RXRa DBDmut IVT, anti-RXR (DBD mutation: RXRa K156A/R161A, NR concentration 270 nM, RXRa partner concentration 90 nM)
# Method in brief: as §1
# [12] = tested on: PPARg:RXRa IVT, anti-PPARg (NR concentration 270 nM, RXRa partner concentration 90 nM)
# Method in brief: as §1
# [13] = tested on: PPARg DBDmut:RXRa IVT, anti-PPARg (DBD mutation: PPARg1 K132A/R137A, NR concentration 270 nM, RXRa partner concentration 90 nM)
# Method in brief: as §1
# [14] = tested on: PPARg DBDmut IVT, anti-PPARg (DBD mutation: PPARg1 K132A/R137A, NR concentration 270 nM)
# Method in brief: as §1
# [15] = tested on: PPARg homodimer (NR concentration 180 nM)
# Method in brief: as §1
# [16] = tested on: PXR:RXRa (NR concentration 270 nM, RXRa partner concentration 90 nM)
# Method in brief: as §1
# [17] = tested on: PXR homodimer (NR concentration 270 nM)
# Method in brief: as §1
# [18] = tested on: RARa:RXR (NR concentration 270 nM, RXRa partner concentration 90 nM)
# Method in brief: as §1
# [19] = tested on: RARa homodimer (NR concentration 270 nM)
# Method in brief: as §1
# [20] = tested on: RARb:RXRa (NR concentration 270 nM, RXRa partner concentration 90 nM)
# Method in brief: as §1
Sequence,PBM binding z-score [1],PBM binding z-score [2],PBM binding z-score [3],PBM binding z-score [4],PBM binding z-score [5],PBM binding z-score [6],PBM binding z-score [7],PBM binding z-score [8],PBM binding z-score [9],PBM binding z-score [10],PBM binding z-score [11],PBM binding z-score [12],PBM binding z-score [13],PBM binding z-score [14],PBM binding z-score [15],PBM binding z-score [16],PBM binding z-score [17],PBM binding z-score [18],PBM binding z-score [19],PBM binding z-score [20]
ATACCAGGGTGATCGTGAGGTCGTTGATACTAAC,1.34,1.44,0.904,1.5,0.0794,1.82,0.781,0.722,0.104,0.486,0.0988,1.34,0.464,0.118,1.12,3.24,1.47,2.44,0.625,1.23
TCTAGTTGGTCACAGGTCACACACTCGAAATGCG,2.89,2.92,1.82,3.13,0.99,4.37,7.08,6.5,6.07,7.04,3.01,4.53,1.58,1.96,2.52,3.06,0.924,3.51,1.49,3.33
AGAAGGAGGTTACCAAAGATCAGGGAAACGCTTG,0.978,5.85,0.0257,2.9,0.368,2.79,1.84,2.1,0.736,1.37,2.51,2.63,0.699,0.604,0.719,1.25,0.551,1.46,0.412,1.89
TCTATTATTTGATTAGGGCAACCGAAACAGCGGA,0.94,0.738,1.29,1.08,1.33,1.34,0.291,2.43,4.02,3.25,2.19,1.39,2.04,2.12,2.2,0.756,2.04,1.17,3.39,0.93
AGTCTAAGTTCATCTAGGTAACGTAAGATATGCT,4.07,4.07,1.92,2.09,0.539,3.17,1.72,2.24,0.691,1.31,0.694,2.11,1.22,1.39,1.48,4.78,8.13,2.24,0.123,3.55
AGAGTGAGGTTATTAAGATCAGGGAATTGCGGTC,1.77,1.58,0.813,1.94,0.987,2.46,0.616,1.31,0.245,1.12,0.817,0.889,0.661,0.468,2.05,1.43,1.67,1.5,1.44,1.7
TCAGACAGGTGAAGGTAACTGAGGTACGCAGTCG,1.04,1.01,-0.19,0.598,-0.756,1.2,0.727,1.98,3.74,2.96,2.45,1.54,0.121,-0.373,0.384,0.388,-0.0672,0.874,0.545,1.04
CCGATTGGGGCATAAGGTTACCATAAGCCAGCCC,0.433,2.07,-0.331,0.749,-0.968,1.96,1.92,2.87,0.812,2.27,1.21,1.53,-1.1,-1.31,0.682,0.17,-0.12,1.42,-0.579,1.66
TCATATAGGAAAACAGGTGAAAGTCCGTAAGTTA,1.22,1.13,0.235,1.11,-0.323,1.44,1.13,2.8,4.43,3.77,2.83,1.11,0.0218,0.116,0.804,0.845,0.476,1.14,1.74,0.355
CGAACGAGGGCATGACTTGATAGCAAATGCCGAT,0.404,0.369,-0.781,0.0827,-0.668,1.26,1.28,0.865,-0.352,0.26,2.69,1.81,-0.27,-0.449,-0.43,0.219,-0.361,0.614,-0.682,2.01
CAAACTAGGTCACGAAAGGTTAAAGTCGAATGAC,5.89,7.18,3.46,5.5,0.758,6.04,9.67,7.92,5.98,8.04,8.39,9.07,2.59,1.97,3.32,5.8,0.579,5.4,1.18,5.01
TCTAGTTGGTCAAAGGTCACATACTCGAAATGCG,5.54,5.66,3.58,5.2,2.28,6.24,10.8,9.78,9.93,11.1,3.45,6.25,1.46,1.64,5.02,5.59,1.83,7.12,3.51,4.83
CCTAGCAGGACAATCTGGGTCACTCAAGGCTTGA,1.05,0.686,-0.28,0.742,-0.672,3.31,2.44,2.26,0.245,1.56,4.78,5.33,-0.134,-0.424,0.6,0.609,-0.664,1.67,-0.343,1.42
CCTATTAGTTGACCATAAGGGGAACCGAAGCTCG,0.142,0.366,0.327,0.217,0.84,0.0558,0.299,0.112,-0.0773,0.104,0.601,0.106,0.62,0.755,1.54,0.541,0.854,0.248,2.37,0.582
CAGCCTAGGTCACGGCCAGTATAGGAGGAACGTT,4.98,3.61,0.175,2.7,-0.639,4.72,4.54,4.44,1.29,3.12,3.65,4.36,0.0261,-0.166,1.71,2.34,-0.132,3.45,0.239,4.6
TTACCAAGGTGAGCTGAGGTCGTTAATCCAACTC,1.47,0.747,-0.294,0.852,-1.14,1.4,0.0208,0.655,0.0433,0.306,1.09,1.7,-0.772,-1.04,-0.219,4.5,0.182,1.51,-0.951,1.59
CCTTACGGGTCAATGTTATAGCACGGGTGGTACG,4.09,2.96,0.175,2.61,0.428,3.96,3,3.22,1.1,2.16,1.71,2.59,0.14,0.289,1.3,2.45,-0.0609,3.35,0.558,3.57
ATCTCTAGGTAAAGATAGTTCAGTGAATGCAAAT,0.206,4.16,0.484,0.65,0.725,0.625,0.646,0.562,1.03,0.949,2.16,1.66,1.03,1.61,0.566,0.795,0.763,0.643,0.47,0.654
CCTCGGAGGACAGAGGGTCAGAGCTGTCCGCTTT,0.828,0.75,-0.594,0.328,-1.2,1.2,-0.24,0.834,-0.79,-0.115,-0.421,0.141,-1.61,-1.81,0.33,0.62,-0.49,1.14,-0.305,2.22
TCTCTGAGGACACGAAGGTCAGAGCTTTCCAGAG,2.1,1.06,0.117,0.798,-0.338,2,0.595,2.08,2.59,2.22,1.47,1.68,0.539,-0.166,0.898,2.18,1.25,2.04,-0.145,3.29
CAAACCAGGTCAAGGTCAAAGTCGGTTTGTGCCA,7.11,5.98,4.41,5.17,1.73,6.28,7.8,7.07,4.62,6.61,6.42,7.16,2.64,2.41,4.71,5.84,2.63,6.02,2.21,5.38
CCTCGGAGTACAACAGGAGGTCAGAGCTGCCAGA,0.85,1.93,1.79,1.35,-0.438,1.92,0.371,0.479,-0.324,-0.0827,0.161,0.257,-0.9,-1.14,1.18,2.19,0.607,2.23,0.843,2.06
CCGACTGGGGCAGAAAGGTTACAATACCATCCGG,0.452,0.428,-0.0734,1.17,-0.707,2.02,1.77,2.68,0.821,2.01,1.65,1.7,-0.655,-0.38,0.958,1.14,-0.0674,1.67,0.24,1.73
TAGCCTAGGTCATTGGGCCAGGATAGTACGCATC,3.92,3.17,0.159,1.47,-0.488,3.6,3.36,3.58,0.83,2.29,2.04,3.75,0.235,0.25,0.798,1.05,-0.39,1.99,-0.0581,3.49
TCTTGTAGATCAAAGGTTAAGGAAGCCGAAGCCT,1.76,1.94,0.12,1.9,-0.272,4.8,7.91,7.99,7.63,8.41,2.14,3.75,1.3,0.543,1.02,2.01,-0.532,2.9,0.593,2.11
TCAGACAGGTGAAGGTAACTCAAGTACGCAGTCG,1.22,2.77,0.105,1.47,0.174,1.33,0.828,2.07,4.18,3.03,2.91,0.867,0.154,-0.232,0.845,0.794,0.336,0.988,0.423,1.14
CTTCCAAGGTCAGAGAGGTCAGTGAATGCCGAGT,5.96,5.16,3.44,4.49,0.991,4.78,3.44,4.24,1.24,2.89,2.81,3.44,-0.247,0.0425,3.75,5.75,11.5,4.71,1.5,5.27
TAGCCTAGGTCAGATCAGGCCAGTATACGCTATA,2.57,1.55,-0.196,0.898,-0.239,1.69,0.794,0.923,0.0567,0.604,0.459,1.56,0.119,-0.493,0.306,2.07,-0.691,1.21,-0.581,2.93
